In PubChem BioAssay (NCI):
This is part of a sample that, as a whole, favours compounds with a hit. Of some 83,000 tested, about 20% had one in any assay.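 The endpoint reported here, percent growth, reads 100 for growth as untreated, 0 for no net growth and -100 for all cells dead.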 Active and inactive are the calls of the source. The calls were made as follows: active = growth percent below 10; inactive = the rest.

How the values were obtained:
Experiment in all cases: NCI-60 one-dose screen, 48 h (100 = growth as untreated, 0 = no growth, -100 = all killed)
Conditions in all cases: 10 µM
[1] = test system: SK-MEL-2 melanoma
[2] = test system: EKVX NSCLC
[3] = test system: SN12C renal
[4] = test system: UO-31 renal
[5] = test system: TK-10 renal
[6] = test system: ACHN renal
[7] = test system: CAKI-1 renal
[8] = test system: A498 renal
[9] = test system: CCRF-CEM leukemia
[10] = test system: SR leukemia
[11] = test system: RPMI-8226 leukemia
[12] = test system: OVCAR-8 ovarian
[13] = test system: OVCAR-5 ovarian
[14] = test system: OVCAR-4 ovarian
[15] = test system: SK-OV-3 ovarian
[16] = test system: IGROV1 ovarian
[17] = test system: OVCAR-3 ovarian
[18] = test system: HS 578T breast
[19] = test system: NCI/ADR-RES ovarian
[20] = test system: MOLT-4 leukemia

Measured: growth

O=C(CSc1nnc(-c2c[nH]c3ccccc23)n1-c1ccccc1)c1ccc(Br)cc1
inactive: [2] 10.8% | [3] 72.9% | [4] 26% | [5] 64.9% | [6] 37.4% | [7] 44.3% | [8] 36% | [9] 86.4% | [10] 90.8% | [11] 54.4% | [12] 43.5% | [13] 58.3% | [14] 46.2% | [15] 48.6% | [16] 64.1% | [17] 42.5% | [18] 52.3% | [19] 26.3%
active: [1] -19.5%

CN1CCN(c2ccc(C(=O)/C=C/c3ccc(C#N)cc3)cc2)CC1
inactive: [1] 104% | [2] 82% | [3] 73.8% | [4] 61.8% | [5] 102% | [6] 83.5% | [7] 63.8% | [8] 103% | [9] 65.9% | [20] 90.5% | [13] 127% | [14] 85% | [15] 86.6% | [16] 68.1% | [17] 79.9% | [18] 93.8% | [19] 80.8%
active: [11] 5.21%

Cc1ccc2nc(COc3ccc(C(=O)NNC(=S)NC(=O)c4ccccc4)cc3)[nH]c2c1
active: [19] -3.62%
inactive: [1] 68.9% | [2] 51.6% | [3] 58.1% | [4] 18.6% | [5] 67.8% | [6] 23.6% | [7] 26.8% | [8] 97.3% | [9] 51.5% | [10] 25.8% | [11] 64.9% | [12] 42.1% | [13] 80.2% | [14] 57.3% | [15] 67.2% | [16] 53.4% | [17] 58.2% | [18] 60.5%

Cc1noc2c(Cc3ccc([N+](=O)[O-])cc3)nn(CC(=O)N/N=C/c3ccc(Cl)cc3)c(=O)c12
active: [14] 7.98%
inactive: [1] 90.5% | [2] 79.8% | [3] 54% | [4] 40.8% | [5] 71.9% | [6] 19.4% | [7] 52.3% | [8] 80.1% | [9] 95.6% | [10] 88.6% | [11] 84.7% | [12] 20.1% | [13] 73.7% | [15] 67.2% | [16] 63.2% | [17] 35.8% | [18] 10%

O=C(NCCCCCCCCCC[P+](c1ccccc1)(c1ccccc1)c1ccccc1)c1ccc(-n2nc(-c3ccccc3O)nc2-c2ccccc2O)cc1
inactive: [19] 37.4%
active: [1] -79.6% | [2] -90% | [3] -76.4% | [4] -84.3% | [5] -91.1% | [6] -98.6% | [7] -68.5% | [8] -75.1% | [9] 4.27% | [20] -10.4% | [11] 1.07% | [12] -22.2% | [14] -51.8% | [15] -71.5% | [16] -75.7% | [17] -14.1% | [18] -22.1%

CC1(C)[C@@H](NCO)CC[C@]2(C)[C@H]3C(=O)C=C4[C@@H]5C[C@](C)(CO)CC[C@]5(C)CC[C@@]4(C)[C@]3(C)CC[C@@H]12
inactive: [1] 94.6% | [2] 75.5% | [3] 72% | [4] 54.9% | [5] 107% | [6] 63.1% | [7] 59.1% | [8] 140% | [9] 70.3% | [10] 10.3% | [12] 70.9% | [13] 66.1% | [14] 55.4% | [15] 92.8% | [16] 53.8% | [17] 85.4% | [18] 44% | [19] 56%
active: [11] -1.48%

COc1cccc(COc2ccc(/C=C3\Oc4cc(O)ccc4C3=O)cc2)c1
inactive: [1] 87% | [2] 70.9% | [3] 66.1% | [8] 131% | [9] 74.9% | [10] 21.4% | [11] 32.1% | [12] 23.6% | [13] 77.6% | [15] 77.4% | [16] 53.7% | [17] 24.9% | [19] 24.8%
active: [4] -64.7% | [5] 2.68% | [6] -32.1% | [7] -23% | [14] -9.02%

COc1ccc(-c2cc(C(=O)N=Nc3c(O)[nH]c4ccc(Br)cc34)c3ccccc3n2)cc1
inactive: [1] 122% | [2] 44.4% | [4] 43.2% | [5] 97.8% | [6] 24.5% | [7] 57.1% | [8] 143% | [9] 18.9% | [11] 38.7% | [13] 51.3% | [14] 51% | [15] 114% | [16] 12.3% | [18] 61.6% | [19] 43.2%
active: [3] 5.56% | [10] 3.37% | [12] 8.79% | [17] 8.75%

C[C@H]1[C@H](C)CC[C@]2(COC(=O)CCC(=O)NCC#CCN3CCNCC3)CC[C@]3(C)C(=CC[C@@H]4[C@@]5(C)CCCNC(C)(C)[C@@H]5CC[C@]43C)[C@H]12
active: [11] -22.9%
inactive: [1] 96.3% | [2] 73.4% | [3] 64.9% | [4] 42.9% | [5] 70.9% | [6] 59.4% | [7] 49.1% | [8] 111% | [9] 12.5% | [12] 69% | [13] 53.8% | [14] 66.1% | [15] 51.4% | [16] 44.3% | [17] 75.6%

O=C(Cn1cc(CSc2nnc3oc4ccccc4n23)nn1)Nc1ccc(Br)cc1
inactive: [1] 71.5% | [2] 78.5% | [3] 61.5% | [4] 74.2% | [5] 85.8% | [6] 75.2% | [7] 71.2% | [8] 119% | [9] 97.9% | [11] 93.2% | [12] 16% | [13] 91.6% | [14] 87% | [15] 53.8% | [16] 75% | [17] 87% | [18] 20.3%

CN1CCN(c2ccc(Nc3nc(NCCCNC(=O)c4ccccc4)c4sccc4n3)cc2)CC1
inactive: [1] 114% | [2] 89.9% | [3] 84.4% | [4] 74.9% | [5] 117% | [6] 60.1% | [7] 72.5% | [8] 141% | [9] 25.2% | [11] 14.8% | [12] 55.9% | [13] 88.4% | [14] 77.9% | [15] 113% | [16] 94.9% | [17] 78.5% | [18] 78.8% | [19] 82.3%

CC(=O)c1ccc(NC(=O)NCn2c(=O)[nH]c3ccccc3c2=O)cc1
inactive: [1] 106% | [2] 92.5% | [3] 94.2% | [4] 73.7% | [5] 105% | [6] 99.2% | [7] 91.2% | [8] 98.1% | [9] 91.6% | [11] 87.8% | [12] 101% | [13] 107% | [14] 107% | [15] 94.9% | [16] 104% | [17] 131% | [18] 97.3% | [19] 107%

Cc1cc(C)nc(SCC(=O)Nc2ccc(S(N)(=O)=O)cc2)n1
inactive: [1] 103% | [2] 99.8% | [3] 105% | [4] 87.1% | [5] 102% | [6] 101% | [7] 96.5% | [8] 123% | [9] 97.1% | [11] 99.5% | [12] 105% | [13] 107% | [14] 112% | [15] 106% | [16] 109% | [17] 113% | [18] 114% | [19] 106%

C=CC(=O)Nc1nc(-c2cccc(NS(=O)(=O)c3cccc4c(N(C)C)cccc34)c2)cs1
active: [1] -62.7% | [3] -56.6% | [4] -100% | [5] -76.9% | [6] -79.8% | [7] -87.5% | [9] -32% | [11] -36.2% | [12] -38.9% | [13] -61.6% | [14] 7.55% | [16] -74.1% | [17] -69.4% | [18] -0.555% | [19] -56.7%
inactive: [2] 29% | [8] 25.7% | [15] 47.4%

CC1(C)CC[C@]23CC[C@]4(C)[C@H](CC[C@@H]5[C@@]6(C)CC[C@H](N)C(C)(C)[C@@H]6CC[C@]54C)[C@H]2[C@H]1OC3=O
active: [1] -77.2% | [2] -95.4% | [3] -96% | [4] -96.7% | [5] -90.1% | [6] -100% | [7] -98.2% | [8] -90.3% | [9] -32.4% | [11] -31.4% | [12] -50.7% | [13] -99.9% | [14] -90.3% | [15] -32.1% | [16] -94.2% | [17] -81% | [18] -62.2% | [19] -69.4%

COc1ccc(-c2nc(S(=O)(=O)c3ccc(C)cc3)c(S(=O)(=O)CC(=O)N(C)Cc3ccccc3)o2)cc1
active: [6] 6.56% | [9] -35.9% | [11] -35.3% | [17] 1.33%
inactive: [1] 51.1% | [2] 84.6% | [3] 47.4% | [4] 34.8% | [5] 56% | [7] 42.9% | [8] 132% | [12] 29.2% | [13] 63.1% | [14] 68.5% | [15] 98.4% | [16] 66.3% | [18] 67.2% | [19] 28.8%
